The text below walks through data of PubChem BioAssay (NCI).

Structures are written as SMILES. About 83,000 compounds went through this panel and 20% of them were active in at least one assay; those are over-represented in the sample as a whole.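 96-well plates, one dose, 48 hours. Percent growth reported; active if below 10.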 Values without a mark were called inactive. Activity calls are given as the source filed them.

Test systems include HCT-15 colon; HT29 colon; SNB-75 CNS; SNB-19 CNS; U251 CNS; PC-3 prostate; SK-MEL-5 melanoma; UACC-62 melanoma; LOX IMVI melanoma; SK-MEL-28 melanoma; SK-MEL-2 melanoma; EKVX NSCLC; SN12C renal; UO-31 renal; TK-10 renal; ACHN renal; CAKI-1 renal; A498 renal; CCRF-CEM leukemia; MOLT-4 leukemia.
Holding throughout (assay): NCI-60 one-dose screen, 48 h (100 = growth as untreated, 0 = no growth, -100 = all killed)
What all share (conditions): 10 µM

Turning to `CC(=O)NS(=O)(=O)c1ccc(NC(=O)CSC2=NC(c3ccccc3)C(C(C)=O)=C(C)N2)cc1` (centres undefined), the growth in the assay on HCT-15 colon is 101%; with HT29 colon, 114%; in the assay with SNB-75 CNS, 99%; with SNB-19 CNS, 104%; in the assay with U251 CNS, 116%; in the assay with PC-3 prostate it was 110%. Further, the growth with SK-MEL-5 melanoma is 101%; in the assay with UACC-62 melanoma, 98.5%; in the assay with LOX IMVI melanoma, 94.9%; in the assay with SK-MEL-28 melanoma, 107%; with SK-MEL-2 melanoma, 115%; in the assay with EKVX NSCLC it was 104%. Besides, the growth in the assay with SN12C renal was 111%; in the assay with UO-31 renal, 91.5%; with TK-10 renal it was 116%; with ACHN renal, 111%; with CAKI-1 renal it was 99.4%; in the assay with A498 renal it was 133%. Moreover, the growth in the assay on CCRF-CEM leukemia is 95.4%; in the assay with MOLT-4 leukemia, 109%.
As for `N#Cc1c(-c2ccc(Cl)cc2)cc(-c2ccccc2)nc1OCc1ccccc1`, the growth in the assay on HCT-15 colon was 36.1%; with HT29 colon, 65%; in the assay with SNB-75 CNS it was 74.7%; in the assay with SNB-19 CNS, 89.8%; in the assay with U251 CNS it was 60.2%; with PC-3 prostate, 40.1%. Further, the growth in the assay with SK-MEL-5 melanoma was 54%; in the assay with UACC-62 melanoma, 62.3%; with LOX IMVI melanoma, 65.7%; with SK-MEL-28 melanoma it was 86%; in the assay on SK-MEL-2 melanoma it was 76%; in the assay on EKVX NSCLC, 52.6%. For the same compound, the growth was 87.8% in the assay on SN12C renal; 65.6% with UO-31 renal; 97.8% with TK-10 renal; 75% in the assay on ACHN renal; 73.8% in the assay with CAKI-1 renal; 118% with A498 renal. Besides, the results for the growth in the assay on CCRF-CEM leukemia and in the assay on MOLT-4 leukemia were 79.9% and 47.8%, respectively.
As for `N#Cc1ccc(-c2nn(-c3ccc(C(=O)O)cc3)cc2CNc2cc(Cl)cc(C(F)(F)F)c2)cc1`, the growth in the assay on HCT-15 colon was 7.93% (active); in the assay with HT29 colon, 18.8%; with SNB-75 CNS, 31%; with SNB-19 CNS, 20.9%; in the assay on U251 CNS, 18.5%; in the assay on PC-3 prostate, 14.1%. For the same compound, the growth is -64.1% (active) with SK-MEL-5 melanoma; -48.8% (active) in the assay on UACC-62 melanoma; -24% (active) in the assay on LOX IMVI melanoma; 12.2% with SK-MEL-28 melanoma; 8.11% (active) with SK-MEL-2 melanoma; 22.8% with EKVX NSCLC. The growth is 18.4% in the assay with SN12C renal; 25% in the assay with UO-31 renal; 63.5% in the assay with TK-10 renal; 17.3% in the assay on ACHN renal; 20.8% in the assay on CAKI-1 renal; 39.8% with A498 renal. Also, the growth was 5.2% (active) with CCRF-CEM leukemia and 6.25% (active) with MOLT-4 leukemia.
For `O=C(Nc1nc2ccccc2s1)c1ccc(Br)cc1`, the growth is 85.8% with HCT-15 colon; 87.3% in the assay on HT29 colon; 107% in the assay on SNB-75 CNS; 98.8% with SNB-19 CNS; 107% in the assay with U251 CNS; 82.1% in the assay on PC-3 prostate. The growth with SK-MEL-5 melanoma is 70.5%; with UACC-62 melanoma, 73.3%; with LOX IMVI melanoma, 82.9%; in the assay on SK-MEL-28 melanoma it was 90.7%; in the assay with SK-MEL-2 melanoma, 96.1%; with EKVX NSCLC it was 63.5%. Besides, the growth was 89.9% with SN12C renal; 76.1% in the assay on UO-31 renal; 104% in the assay with TK-10 renal; 94.8% in the assay with ACHN renal; 91.1% in the assay on CAKI-1 renal; 115% in the assay on A498 renal. Also, the growth was 85.6% with CCRF-CEM leukemia and 74.3% with MOLT-4 leukemia.
Turning to `O=C1Nc2ccc(Cl)cc2/C1=C/c1ccc(OCc2ccccn2)cc1`, the growth in the assay on HCT-15 colon was 35.7%; in the assay with HT29 colon, 67.5%; with SNB-75 CNS it was 113%; with SNB-19 CNS, 50.7%; with U251 CNS, 23.7%; in the assay with PC-3 prostate, 62.1%. Besides, the growth in the assay with SK-MEL-5 melanoma is 89.5%; in the assay on UACC-62 melanoma it was 66.7%; in the assay with LOX IMVI melanoma, 56.5%; in the assay with SK-MEL-28 melanoma, 100%; in the assay with SK-MEL-2 melanoma it was 111%; with EKVX NSCLC, 65.7%. Also, the growth with SN12C renal is 44.5%; in the assay on UO-31 renal, 59.6%; in the assay with TK-10 renal it was 90.1%; in the assay with ACHN renal, 57%; in the assay with CAKI-1 renal, 61.6%; with A498 renal, 45.1%. Also, the growth is 83.2% with CCRF-CEM leukemia and 46.8% with MOLT-4 leukemia.
As to `COc1ccc(CCN2C(=O)/C(=C/c3csc(C#N)n3)SC2=S)cc1OC`, the growth is -45.4% (active) with HCT-15 colon; -48.4% (active) with HT29 colon; 71.7% in the assay on SNB-75 CNS; 80% in the assay on SNB-19 CNS; 89.8% with U251 CNS; 71.6% in the assay on PC-3 prostate. In addition, the growth in the assay on SK-MEL-5 melanoma is 74.2%; with UACC-62 melanoma it was 46.8%; in the assay with LOX IMVI melanoma it was -62.7% (active); in the assay with SK-MEL-28 melanoma, 18.9%; with SK-MEL-2 melanoma, 85.6%; with EKVX NSCLC, 79.8%. Besides, the growth was 31.8% in the assay with SN12C renal; 15.5% in the assay on UO-31 renal; 1.31% (active) in the assay with TK-10 renal; 8.31% (active) with ACHN renal; 25.3% with CAKI-1 renal; 80% with A498 renal. In addition, the growth in the assay with MOLT-4 leukemia is -10.7% (active).
For the compound `COc1ccc2[nH]c(=O)c(CSc3nccc(-c4ccc(Cl)cc4)n3)cc2c1`, the growth in the assay on HCT-15 colon is 36.3%; with HT29 colon it was 33.9%; with SNB-75 CNS, -11.5% (active); in the assay with SNB-19 CNS, 40.5%; with U251 CNS it was 13%; in the assay on PC-3 prostate, 29.3%. Further, the growth in the assay with SK-MEL-5 melanoma is 44.8%; in the assay with UACC-62 melanoma it was 37.9%; in the assay with LOX IMVI melanoma it was 27.9%; with SK-MEL-28 melanoma, 45.3%; in the assay on SK-MEL-2 melanoma it was 42.9%; with EKVX NSCLC it was 7.4% (active). The growth in the assay on SN12C renal is 34.4%; with UO-31 renal, 7.11% (active); in the assay on TK-10 renal, 19.6%; in the assay on ACHN renal it was -46.2% (active); in the assay with CAKI-1 renal, -75.9% (active); with A498 renal, 45.5%. In addition, the growth with CCRF-CEM leukemia was 32.6%; in the assay with MOLT-4 leukemia, 22%.
For the compound `COc1csc(/C=N/NC(=O)c2[nH]c3ccc(Br)cc3c2-c2ccccc2)c1`, the growth in the assay on HCT-15 colon is 0.545% (active); in the assay on HT29 colon, -30.8% (active); in the assay with SNB-75 CNS it was 4.17% (active); in the assay with SNB-19 CNS it was 29.1%; in the assay with U251 CNS, 9.71% (active); with PC-3 prostate it was 14.9%. Also, the growth in the assay on SK-MEL-5 melanoma was -37.2% (active); in the assay with UACC-62 melanoma, 20.3%; in the assay with LOX IMVI melanoma, 12.6%; in the assay with SK-MEL-28 melanoma it was 35.3%; in the assay with SK-MEL-2 melanoma, 10.3%; with EKVX NSCLC, 49.2%. The growth with SN12C renal is 5.51% (active); in the assay with UO-31 renal it was 36.7%; in the assay with TK-10 renal, 32.8%; with ACHN renal it was 19.1%; in the assay on CAKI-1 renal it was 9.49% (active); with A498 renal, 57.8%. Also, the growth in the assay on CCRF-CEM leukemia is -2.42% (active); with MOLT-4 leukemia it was 1.69% (active).
